This is an account of results in PubChem BioAssay (NCATS).

The structures appear in SMILES notation. A number with no mark means an inactive call. Results filed as inconclusive are left out. Activity calls are given as the source filed them. Unless noted, calls come from the whole dose curve; as a rule, active = well fitted curve in either direction with a large enough effect (not every such curve was filed as active); inconclusive = small, poorly fitted or top-dose-only effect, or another doubt; inactive = flat fitted curve, though single readings scatter.

The target in test [1] is Lysosomal acid glucosylceramidase (Homo sapiens) (UniProt P04062). Description: Glucocerebrosidase-p2 (AID 348; in the data active = potency below about 10 µM; note: potency is the fitted concentration of half-maximal effect). To be noted: purified GBA, blue fluorogenic substrate, 40 min. The gist of the method:
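Normal human glucocerebrosidase (0.2 nM) with blue fluorogenic substrate (80 uM final) in citrate/phosphate pH 5.9 with 10mM sodium taurocholate, 0.01% tween-20; 40 min RT, NaOH/glycine stop; fluorescence Ex 365/Em 440; AC50 from a titration from 0.6 nM upwards.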

Test [2] in a line: AP1 Signaling Pathway (AID 357).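 Note: ME-180 reporter cells stimulated with EGF at its EC50 level; % is set by controls: 0 for no effect and ±100 for the full control effect.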 The note with it: ME-180 AP-1-bla reporter, EGF-induced, beta-lactamase ratio, 5 h; at 7.69 µM (top of the series) unless noted. The essentials:
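Beta-lactamase reporter under AP-1 response element, ME-180 background. Stimulus: EC50 EGF. Compound exposure 5 h, 37 °C. Detection: CCF4, 2.5 h RT, 460/530 nm. Values: AC50 from titration.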

The nature of test [3]: NFAT Signaling Pathway (AID 444).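 Note: carbachol stimulus at about its EC50 of 1 µM final; % is set by controls: 0 for no effect and ±100 for the full control effect.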 To be noted: Jurkat NFAT-bla M1, carbachol, beta-lactamase ratio, 5 h; at 7.69 µM (top of the series) unless noted. The essentials: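 Jurkat cells carrying an NFAT-driven β-lactamase reporter and co-transfected muscarinic M1 receptor were treated with compound plus carbachol (1 uM final, an EC50 level) for 5 h at 37 °C. CCF4 loading followed for 1 h at RT; 460/530 nm ratio gave %activity.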

The target of test [4] is Glucocorticoid receptor (Homo sapiens) (UniProt P04150). Kind of test: GR-GFP Redistribution (AID 450;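 active = compounds whose dose series gives a full or clear partial fitted curve of increased nuclear translocation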; note: potency is the fitted concentration of half-maximal effect). To be noted: U2OS GR-GFP nuclear translocation, laser cytometry, 2 h.
Chain of Glucocorticoid receptor (Homo sapiens) (P04150 whole entry, looked up, the tested form may be a part): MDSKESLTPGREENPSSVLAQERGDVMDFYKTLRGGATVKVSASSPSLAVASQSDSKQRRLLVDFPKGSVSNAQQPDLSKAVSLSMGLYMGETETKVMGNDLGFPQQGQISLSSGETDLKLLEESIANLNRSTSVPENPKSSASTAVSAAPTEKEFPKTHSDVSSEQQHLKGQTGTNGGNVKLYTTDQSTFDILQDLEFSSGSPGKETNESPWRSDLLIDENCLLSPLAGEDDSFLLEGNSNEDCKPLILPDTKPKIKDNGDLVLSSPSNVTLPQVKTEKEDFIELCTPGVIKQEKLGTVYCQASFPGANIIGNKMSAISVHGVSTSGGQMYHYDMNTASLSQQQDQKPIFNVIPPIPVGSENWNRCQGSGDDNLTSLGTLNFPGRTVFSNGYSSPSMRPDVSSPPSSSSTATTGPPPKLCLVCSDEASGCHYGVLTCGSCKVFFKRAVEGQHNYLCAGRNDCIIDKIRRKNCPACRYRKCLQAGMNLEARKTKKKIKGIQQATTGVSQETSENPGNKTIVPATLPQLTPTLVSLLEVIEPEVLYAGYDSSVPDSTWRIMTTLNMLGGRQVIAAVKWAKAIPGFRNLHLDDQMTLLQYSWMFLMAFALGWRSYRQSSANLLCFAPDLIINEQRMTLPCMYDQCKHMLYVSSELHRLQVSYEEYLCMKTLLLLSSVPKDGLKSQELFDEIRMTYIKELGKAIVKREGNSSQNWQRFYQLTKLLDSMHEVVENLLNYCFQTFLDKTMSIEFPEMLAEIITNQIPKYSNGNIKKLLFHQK
The target is the same in test [5]. Kind of test: GR-EFC Redistribution (AID 451; calls by dose curve; note: potency is the fitted concentration of half-maximal effect). To be noted: CHO-K1 GR-EFC translocation, beta-gal luminescence, 2 h. The essentials: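 CHO-K1 cells stably expressing nuclear-localized β-gal enzyme acceptor and GR fused C-terminally to the enzyme donor fragment; ligand-driven nuclear translocation restores β-gal by complementation. Compounds titrated up to 46 uM final, 2 h at 37 °C; luminescence read.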

The target of test [6] is Mitogen-activated protein kinase 10 (Mus musculus) (UniProt Q61831). Kind of test: JNK3 AlphaScreen Assay (AID 530).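 Note: kinase came from lysate of stimulated human HepG2 cells; signal reports phosphorylation of biotinylated GST-cJun 1-79 at Ser73 with 10 µM ATP; % is set by controls: 0 for no effect and ±100 for the full control effect.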 The note with it: JNK3 lysate, c-Jun phosphorylation; series mostly up to 11.4 µM. The gist of the method:
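Phosphorylation of biotinylated GST-cJun(1-79) at Ser73 is measured by AlphaScreen proximity luminescence. Enzyme is JNK3 in HepG2 lysates activated with interleukin-1beta and tumor necrosis factor alpha; ATP is 10 uM final.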
(Alpha assays give light when donor and acceptor beads are brought close together.)

Test [7] concerns the target 3',5'-cyclic-AMP phosphodiesterase 4B (Homo sapiens) (UniProt Q07343). Kind of test: qHTS Assay for Inhibitors of PDE-IV (AID 607; active = well fitted activation curve with a large enough effect in the main read-out, with a control signal flat, not every such curve was filed as active; note: % of control where 0% means no effect). The note with it: HEK293 ACTOne CNG channel cells, membrane potential fluorescence; series mostly up to 22.9 µM. The gist of the method: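 HEK293 ACTOne cells with CNG channel (1000/well), endogenous PDE4; membrane potential dye, compounds up to 22.9 uM final. Fluorescence Ex 535/Em 590; RO 20-1724 (100 uM final) as reference.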
A general note: qHTS replaces the single test concentration by a dilution series.

Test [8] is described as follows: Stat Signaling Pathway (AID 446).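 Note: ME-180 cervical cancer cells given 40 pM IL-6 alongside compound; SIE-controlled beta-lactamase reporter measured as 460/530 nm FRET emission ratio; % is set by controls: 0 for no effect and ±100 for the full control effect.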 The note with it: ME-180 (cervical carcinoma) SIE beta-lactamase reporter, IL-6 stimulated, 5 h; at 7.69 µM (top of the series) unless noted. The essentials: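 Normalization used AC90 stimulation (300 pM IL-6) and AC90 inhibition (125 nM pan-JAK inhibitor at 40 pM IL-6). The underlying signal is SIE-driven beta-lactamase in ME-180 cells after 5 h IL-6 exposure with compound.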

Test [9] deals with Cytochrome P450 2D6 (Homo sapiens) (UniProt P10635). Description: qHTS Assay for Inhibitors and Substrates of Cytochrome P450 2D6 (AID 891; active = well fitted curve in the direction sought with a large enough effect; an effect the other way counts as inactive or inconclusive; note: nearly all actives have a fitted effect of over 60% in size; note: potency is the fitted concentration of half-maximal effect). The note with it: recombinant CYP2D6, luciferin-ME EGE luminescence; series mostly up to 11.4 µM. The essentials: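 Luminescent read-out of luciferin formed by 5 nM human CYP2D6 demethylating 30 uM Luciferin-ME EGE (Km level) over 60 min at room temperature after NADPH regeneration addition. Data normalized to full inhibition by 1.43 uM quinidine.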
Chain of Cytochrome P450 2D6 (Homo sapiens) (P10635 whole entry, looked up): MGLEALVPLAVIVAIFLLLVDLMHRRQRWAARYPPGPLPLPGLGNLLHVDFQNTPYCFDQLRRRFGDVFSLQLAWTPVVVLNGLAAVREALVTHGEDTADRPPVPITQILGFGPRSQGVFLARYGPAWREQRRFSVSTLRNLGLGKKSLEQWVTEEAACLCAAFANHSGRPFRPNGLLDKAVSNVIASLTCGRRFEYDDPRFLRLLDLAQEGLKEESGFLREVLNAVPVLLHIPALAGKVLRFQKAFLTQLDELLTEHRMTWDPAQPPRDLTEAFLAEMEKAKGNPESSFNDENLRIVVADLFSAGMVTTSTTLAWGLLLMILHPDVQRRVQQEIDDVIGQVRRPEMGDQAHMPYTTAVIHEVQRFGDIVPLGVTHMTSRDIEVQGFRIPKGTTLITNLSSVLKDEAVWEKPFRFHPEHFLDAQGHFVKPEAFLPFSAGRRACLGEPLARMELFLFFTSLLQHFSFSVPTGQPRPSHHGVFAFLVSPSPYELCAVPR

The target in test [10] is Cytochrome P450 3A4 (Homo sapiens) (UniProt P08684). Kind of test: qHTS Assay for Activators of Cytochrome P450 3A4 (AID 885; active = well fitted curve in the direction sought with a large enough effect; an effect the other way counts as inactive or inconclusive; note: nearly all actives have a fitted effect of over 65% in size). The note with it: recombinant CYP3A4, Luciferin-PPXE luminescence, 60 min; series mostly up to 11.4 µM. The essentials: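 Human CYP3A4 dealkylates Luciferin-PPXE to luciferin, which luciferase detection converts to light. Substrate was at its KM (25uM), buffer 200mM KPO4, reaction 60 min at RT.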
Chain of Cytochrome P450 3A4 (Homo sapiens) (P08684 whole entry, looked up): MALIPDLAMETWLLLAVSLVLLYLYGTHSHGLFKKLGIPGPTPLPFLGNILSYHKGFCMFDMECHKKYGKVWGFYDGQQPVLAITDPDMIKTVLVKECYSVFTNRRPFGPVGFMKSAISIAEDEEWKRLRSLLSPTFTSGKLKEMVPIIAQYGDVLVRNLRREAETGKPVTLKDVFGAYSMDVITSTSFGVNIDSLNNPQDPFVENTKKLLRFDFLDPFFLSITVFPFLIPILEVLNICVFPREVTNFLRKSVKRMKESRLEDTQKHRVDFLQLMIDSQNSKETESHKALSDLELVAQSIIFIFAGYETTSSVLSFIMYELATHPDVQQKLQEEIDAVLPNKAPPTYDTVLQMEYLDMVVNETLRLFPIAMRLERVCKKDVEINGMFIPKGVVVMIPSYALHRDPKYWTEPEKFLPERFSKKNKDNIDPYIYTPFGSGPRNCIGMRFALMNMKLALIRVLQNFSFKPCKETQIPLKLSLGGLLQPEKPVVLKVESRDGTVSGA

In test [11] the target is Cytochrome P450 2C9 (Homo sapiens) (UniProt P11712). Description: qHTS Assay for Inhibitors and Substrates of Cytochrome P450 2C9 (AID 883; active = well fitted curve in the direction sought with a large enough effect; an effect the other way counts as inactive or inconclusive; note: potency is the fitted concentration of half-maximal effect; nearly all actives have a fitted effect of over 60% in size). The note with it: recombinant CYP2C9, luciferin-H luminescence, 60 min; series mostly up to 11.4 µM. The essentials: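 CYP2C9 deoxyluciferin hydroxylation, 37C, 60 min with NADPH regeneration; 10nM enzyme, 100uM Luciferin-H (KM). Glo detection reagent stopped reaction; luminescence normalized to sulphaphenazole (57uM) full inhibition.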
Chain of Cytochrome P450 2C9 (Homo sapiens) (P11712 whole entry, looked up): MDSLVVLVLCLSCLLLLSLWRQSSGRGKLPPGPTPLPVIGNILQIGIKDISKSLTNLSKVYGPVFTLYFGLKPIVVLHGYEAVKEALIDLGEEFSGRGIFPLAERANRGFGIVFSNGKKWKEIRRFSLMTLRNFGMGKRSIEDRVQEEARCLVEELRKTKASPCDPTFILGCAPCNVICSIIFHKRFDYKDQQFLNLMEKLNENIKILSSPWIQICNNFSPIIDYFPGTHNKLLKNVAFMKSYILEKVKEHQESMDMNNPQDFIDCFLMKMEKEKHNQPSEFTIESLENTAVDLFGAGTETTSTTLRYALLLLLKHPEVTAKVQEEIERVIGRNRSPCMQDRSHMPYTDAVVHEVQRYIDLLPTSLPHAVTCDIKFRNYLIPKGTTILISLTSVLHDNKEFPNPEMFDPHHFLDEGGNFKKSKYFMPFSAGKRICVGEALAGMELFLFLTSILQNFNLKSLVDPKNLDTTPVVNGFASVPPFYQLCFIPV

Chain of Lysosomal acid glucosylceramidase (Homo sapiens) (P04062 whole entry, looked up): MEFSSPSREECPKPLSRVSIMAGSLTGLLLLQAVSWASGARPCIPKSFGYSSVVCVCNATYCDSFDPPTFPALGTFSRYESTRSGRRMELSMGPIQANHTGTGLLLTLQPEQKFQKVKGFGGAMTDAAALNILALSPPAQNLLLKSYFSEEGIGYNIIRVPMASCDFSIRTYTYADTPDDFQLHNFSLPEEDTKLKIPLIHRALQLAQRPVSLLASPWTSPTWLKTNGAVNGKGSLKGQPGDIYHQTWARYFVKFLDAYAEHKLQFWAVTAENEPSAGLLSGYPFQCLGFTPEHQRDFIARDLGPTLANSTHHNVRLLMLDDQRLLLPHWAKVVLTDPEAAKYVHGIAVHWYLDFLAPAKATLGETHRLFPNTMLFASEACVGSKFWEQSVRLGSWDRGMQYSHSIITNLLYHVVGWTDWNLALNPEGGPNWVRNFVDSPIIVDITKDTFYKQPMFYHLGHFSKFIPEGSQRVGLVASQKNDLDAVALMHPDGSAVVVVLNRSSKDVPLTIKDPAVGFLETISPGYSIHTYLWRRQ
Chain of 3',5'-cyclic-AMP phosphodiesterase 4B (Homo sapiens) (Q07343 whole entry, looked up): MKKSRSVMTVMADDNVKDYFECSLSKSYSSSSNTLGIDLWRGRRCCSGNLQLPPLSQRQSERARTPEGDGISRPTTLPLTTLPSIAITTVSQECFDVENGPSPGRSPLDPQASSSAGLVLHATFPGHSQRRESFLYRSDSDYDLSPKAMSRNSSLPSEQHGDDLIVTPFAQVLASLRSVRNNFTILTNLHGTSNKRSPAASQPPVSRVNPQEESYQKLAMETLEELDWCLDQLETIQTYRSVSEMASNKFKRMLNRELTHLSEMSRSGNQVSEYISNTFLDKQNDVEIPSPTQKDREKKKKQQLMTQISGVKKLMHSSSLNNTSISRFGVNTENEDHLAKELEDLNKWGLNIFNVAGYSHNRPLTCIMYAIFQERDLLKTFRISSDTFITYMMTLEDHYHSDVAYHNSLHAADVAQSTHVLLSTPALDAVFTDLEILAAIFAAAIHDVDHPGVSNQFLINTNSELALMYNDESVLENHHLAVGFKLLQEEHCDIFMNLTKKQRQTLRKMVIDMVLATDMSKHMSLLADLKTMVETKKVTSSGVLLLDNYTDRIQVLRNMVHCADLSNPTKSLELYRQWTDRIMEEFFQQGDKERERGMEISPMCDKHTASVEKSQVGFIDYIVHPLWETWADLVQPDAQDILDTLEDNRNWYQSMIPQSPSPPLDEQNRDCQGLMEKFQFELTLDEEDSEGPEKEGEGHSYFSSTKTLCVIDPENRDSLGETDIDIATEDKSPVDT

With `O=C(O)C[C@H](Nc1ccccc1)C(=O)O`, the Potency in [1] was greater than 11.4 µM; in [4] it was greater than 46 µM; in [5] it was greater than 9.22 µM. In addition, the values for the activity change, negative = inhibition in [2] and in test [3] were 0.63% and 19.5%, respectively. Further, the Potency result in test [6] and in test [7] was “inactive” in each case.

`Cc1cc(C)nc(NC(=O)COc2ccc(Cl)cc2)c1`: the Potency was greater than 11.4 µM in test [1], greater than 46 µM in test [4] and greater than 9.22 µM in [5]. Moreover, the activity change, negative = inhibition in [2] is 7.73%; in test [3], -19.2%. For the same compound, the Potency result in test [6] and in test [7] was “inactive” throughout.

In the case of `CC(C)c1ccc2c(c1)CC[C@H]1[C@@](C)(CN)CCC[C@@]21C`, the Potency in test [1] is greater than 11.4 µM; in [9], 1.26 µM (active). Besides, the activity change, negative = inhibition in [2] was 6.87%; in [3], 30%. Besides, the activity, negative = inhibition in [8] was 11.3%. In addition, the Potency entry in [6] and in test [7] was “inactive” throughout.

As to `O=C(O)c1ccncc1.O=C(O)c1ccncc1.[Cl][Pt]([Cl])([Cl])[Cl]`, the Potency in test [1] was greater than 11.4 µM; in test [4] it was greater than 46 µM; in test [5], greater than 9.22 µM. Also, the activity change, negative = inhibition is 2.72% in [2] and -19.9% in test [3]. Also, the Potency result in test [6] and in test [7] was “inactive” in each case.

As to `CCN(CC)COC(=S)S`, the Potency in test [1] was greater than 11.4 µM; in [4], greater than 46 µM; in test [5], greater than 9.22 µM. Besides, the activity change, negative = inhibition in [2] is 7.48%; in test [3], -12.2%. The Potency result in [6] and in test [7] was “inactive” in each case.

Turning to `Nc1nc(SCC(=O)c2ccc(Br)cc2)c2[nH]cnc2n1`, the Potency in test [1] was greater than 11.4 µM; in [5], greater than 9.22 µM. Further, the activity change, negative = inhibition in [2] is -11.1%; in [3] it was 23.5%. Moreover, the activity, negative = inhibition in test [8] was 1.94%. The Potency entry in test [6] and in test [7] was “inactive” in each case.

Regarding `O=C(O)[C@@H](O)[C@H](O)C(=O)O`, the Potency in test [1] is greater than 11.4 µM; in test [4], greater than 46 µM; in test [5], greater than 9.22 µM. The figures for the activity change, negative = inhibition in test [2] and in [3] were -6.26% and 14.9%, respectively. Also, the Potency result in test [6] and in test [7] was “inactive” each time.

As for `O=C(O)[C@H](/C=C\c1ccccc1)c1ccccc1`, the results for the Potency in [1], in test [4] and in test [5] were greater than 11.4 µM, greater than 46 µM and greater than 9.22 µM, respectively. Also, the figures for the activity change, negative = inhibition in test [2] and in test [3] were 0.652% and -12%, respectively. Also, the Potency entry in test [6] and in test [7] was “inactive” throughout.

In the case of `O[C@H]([C@H](O)[C@@H](O)c1nc2ccccc2[nH]1)[C@@H](O)c1nc2ccccc2[nH]1`, the values for the Potency in test [1] and in test [5] were greater than 11.4 µM and greater than 9.22 µM, respectively. Moreover, the activity change, negative = inhibition in test [2] was 6.21%; in test [3], 19.9%. The activity, negative = inhibition in test [8] is 6.86%. For the same compound, the Potency entry in test [6] and in test [7] was “inactive” throughout.

For `CCOC(=O)Cn1c(C(F)(F)F)nc2nc(Cl)c(Cl)nc21`, the Potency in test [1] is greater than 11.4 µM; in [4] it was greater than 46 µM; in [5] it was greater than 9.22 µM. Further, the activity change, negative = inhibition in test [2] is 6.84%; in test [3], -10.5%. The Potency result in test [6] and in test [7] was “inactive” in each case.

Turning to `COc1ccc(C(=O)N2CCC[C@@]3(CCN(c4ccccc4)C3)C2)cc1`, the Potency was greater than 11.4 µM in [1] and greater than 46 µM in test [5]. Also, the activity change, negative = inhibition in test [2] is -5.32%; in [3], -9.66%. Besides, the activity, negative = inhibition in test [8] is -1.29%. Moreover, the Potency entry in test [10] was “inactive”.

Take `COc1ccc(-n2c(=O)c(-c3cccs3)nc3cnc(Oc4ccccc4)nc32)cc1`: the Potency was greater than 11.4 µM in test [1], greater than 9.22 µM in test [4] and greater than 46 µM in [5]. The activity change, negative = inhibition was -6.68% in test [2] and -26.9% in test [3]. The Potency result in test [6] and in test [7] was “inactive” in each case.

Turning to `c1ccc(CSCCc2ccncc2)cc1`, the Potency is greater than 11.4 µM in [1]; greater than 46 µM in [4]; greater than 9.22 µM in test [5]; 0.316 µM (active) in test [11]; 1.26 µM (active) in test [9]. Further, the activity change, negative = inhibition in test [2] was -1.16%; in [3] it was -10.1%. The Potency entry in [6] and in [7] was “inactive” each time.

With `CN1CCC[C@@H]1c1cccnc1.O=C(O)c1ccccc1O.O=C([OH2+])c1ccccc1O.O=C([OH2+])c1ccccc1O.O=C([OH2+])c1ccccc1O.[Mn]`, in [1], the Potency was greater than 11.4 µM. The activity change, negative = inhibition in [2] is 13.3%; in test [3], -2.84%. The activity, negative = inhibition in test [8] is -11.4%. Besides, the Potency result in test [6] and in test [7] was “inactive” in each case.

As for `O=C(O)Cc1c[nH]c2ccc(F)cc12`, the Potency is greater than 11.4 µM in [1] and greater than 9.22 µM in [5]. Besides, the activity change, negative = inhibition was 0.0381% in test [2] and 24.2% in test [3]. Moreover, the activity, negative = inhibition in test [8] was 5.52%. Moreover, the Potency result in [6] and in test [7] was “inactive” in each case.

For the compound `CN1CCC[C@@H]1c1cccnc1.O=C(O)c1ccccc1O.O=C([OH2+])c1ccccc1O.O=C([OH2+])c1ccccc1O.[Mn]`, the Potency in [1] was greater than 11.4 µM. Moreover, the values for the activity change, negative = inhibition in test [2] and in test [3] were 10.8% and -9.45%, respectively. The activity, negative = inhibition in test [8] was 17.5%. Moreover, the Potency entry in [6] and in test [7] was “inactive” in each case.

Regarding `CCN(CC)CCN1C(=O)c2cccc3cc(N)cc(c23)C1=O`, the Potency in test [1] is greater than 11.4 µM; in test [4] it was greater than 46 µM; in test [5], greater than 9.22 µM. The activity change, negative = inhibition in test [2] was 25.3%; in test [3], -6.74%. The Potency entry in [6] and in test [7] was “inactive” in each case.

In the case of `CN1CCN(CN2C(=O)C3C4C=CC(C3C2=O)C2C3C(=O)N(CN5CCN(C)CC5)C(=O)C3C42)CC1` (stereo not drawn), the Potency in test [1] is greater than 11.4 µM; in test [5], greater than 9.22 µM. Also, the activity change, negative = inhibition is 4.11% in test [2] and 4.36% in test [3]. For the same compound, the activity, negative = inhibition in test [8] is 11%. The Potency entry in test [6], in test [7] and in test [9] was “inactive” throughout.

Take `Cc1nn(-c2ccc(S(=O)(=O)O)cc2)c(O)c1N=Nc1ccc(-c2ccc(N=Nc3ccc4c(S(=O)(=O)O)cc(S(=O)(=O)O)c(N)c4c3O)c(O)c2)cc1O.[Cu].[Cu]`: the Potency in [1] was greater than 11.4 µM; in test [4], greater than 46 µM; in test [5] it was greater than 9.22 µM. Moreover, the values for the activity change, negative = inhibition in test [2] and in test [3] were 8.16% and 6.08%, respectively. For the same compound, the Potency entry in test [6] and in [7] was “inactive” in each case.
